The source made the active and inactive calls. The calls were made as follows: active = hit-call score of the fitted dose curve at least 0.9, where 1 is the maximum; inactive = score below 0.9.

In general, AC50 refers to the midpoint of the concentration-response curve, whichever way the signal moves.

The nature of assay [1]: BSK_4H_Eotaxin3: BioMAP Diversity Plus: 4H Assay for Eotaxin 3 Biomarker Activity (AID 2283000).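 As to outcome: CCL26 protein level quantified by ELISA in parallel with SRB cytotoxicity check.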 The note with it: primary human endothelial cells (HUVEC); actives raise or lower the signal. An outline of the steps:
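ELISA quantitation of CCL26 (Eotaxin-3) protein from chemically dosed human vascular endothelial cells at 24 h; increases and decreases both scored relative to DMSO-treated baseline.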

Read-out in assay [2]: Intercellular Adhesion Molecule 1 (ICAM1), ICAM1 (gene 3383)
The assay is described as follows: BSK_3C_ICAM1: BioMAP Diversity Plus: 3C Assay for Intercellular Adhesion Molecule 1 (ICAM1) Biomarker Activity (AID 2283003). The following applies: primary human endothelial cells (HUVEC); actives raise or lower the signal. Summed up:
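Chemicals are dosed onto primary human umbilical vein endothelium (3C system). After 24 h, ICAM-1 is measured by ELISA, and responses are fitted bidirectionally relative to DMSO.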

Read-out in assay [3]: Interleukin-1 alpha (IL1a), IL1A (gene 3552)
The assay is described as follows: BSK_BE3C_IL1a: BioMAP Diversity Plus: BE3C Assay for Interleukin-1 alpha (IL1a) Biomarker Activity (AID 2283016). The following applies: primary human bronchial epithelial cells; actives raise or lower the signal. Summed up:
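Signal from IL-1a ELISA, taken 24 h after chemical dosing of human bronchial epithelial cells, is compared with DMSO as baseline using bidirectional curve fitting.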

Read-out in assay [4]: Monocyte Chemoattractant Protein-1 (MCP1), CCL2 (gene 6347)
The assay is described as follows: BSK_3C_MCP1: BioMAP Diversity Plus: 3C Assay for Monocyte Chemoattractant Protein-1 (MCP1) Biomarker Activity (AID 2283017). The note with it: primary human endothelial cells (HUVEC); actives raise or lower the signal. Summed up: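 Using human vascular primary endothelium, researchers measured MCP-1 by ELISA 24 h after treatment, with DMSO serving as negative control for bidirectional fitting.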

Read-out in assay [5]: Interleukin-8 (IL8), CXCL8 (gene 3576)
The assay is described as follows: BSK_3C_IL8: BioMAP Diversity Plus: 3C Assay for Interleukin-8 (IL8) Biomarker Activity (AID 2283020). The note with it: primary human endothelial cells (HUVEC); actives raise or lower the signal. Summed up:
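Endothelial primary cells of human umbilical vein origin are dosed with chemical; after 24 h the IL-8 biomarker is measured by ELISA, and concentration–response is fitted in both directions versus DMSO.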

Assay [6] is described as follows: BSK_3C_SRB: Viability Assessment in the BioMAP Diversity Plus: 3C Assay (AID 2283023).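 Also: cells read 24 h after compound dosing; fitted both ways against DMSO so a hit may be signal rise or drop.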 The following applies: primary human endothelial cells (HUVEC). An outline of the steps:
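Overt cytotoxicity is gauged in parallel confluent HUVEC cultures by SRB total-protein staining at the time of biomarker measurement, 24 h after dosing. Gain or loss of signal is fitted versus DMSO.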

Read-out in assay [7]: Pselectin, SELP (gene 6403)
The assay is described as follows: BSK_4H_Pselectin: BioMAP Diversity Plus: 4H Assay for Pselectin Biomarker Activity (AID 2283026). The following applies: primary human endothelial cells (HUVEC); actives raise or lower the signal. Summed up:
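Endothelial primary cells (human umbilical vein) are dosed, incubated 24 h, and assayed for surface P-selectin by ELISA; responses in either direction are fitted relative to the DMSO negative control.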

A short description of assay [8]: BSK_4H_SRB: Viability Assessment in the BioMAP Diversity Plus: 4H Assay (AID 2283027).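 Also: cells exposed to compound for 24 h before staining.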 The following applies: primary human endothelial cells (HUVEC). Summed up: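 HUVEC, 24 h post-dose; 10% TCA fix, 0.1% SRB stain, A560 nm. Total protein = overt cytotoxicity, parallel to biomarker read. Bidirectional fit vs DMSO baseline.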
Read-out in assay [9]: Human Leukocyte Antigen - DR isotype (HLADR), HLA-DRA (gene 3122)
The assay is described as follows: BSK_BE3C_HLADR: BioMAP Diversity Plus: BE3C Assay for Human Leukocyte Antigen - DR isotype (HLADR) Biomarker Activity (AID 2283032). The note with it: primary human bronchial epithelial cells; actives raise or lower the signal. An outline of the steps: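 Chemicals are dosed onto BE3C bronchial epithelial cultures of human origin and left 24 h. HLA-DR is then measured by ELISA, and the endpoint is fitted in both directions using DMSO as the activity baseline.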

Read-out in assay [10]: Monokine induced gamma interferon (MIG), CXCL9 (gene 4283)
The assay is described as follows: BSK_BE3C_MIG: BioMAP Diversity Plus: BE3C Assay for Monokine induced gamma interferon (MIG) Biomarker Activity (AID 2283035).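 Also: MIG protein measured by ELISA in BE3C cultures after 24 h of dosing.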 The note with it: primary human bronchial epithelial cells; actives raise or lower the signal. Summed up:
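Dose cells (human primary bronchial epithelial), incubate 24 h, quantify MIG by ELISA, then fit concentration–response in both directions relative to DMSO control.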

Read-out in assay [11]: Transforming growth factor beta 1 (TGFb1), TGFB1 (gene 7040)
The experiment in a line: BSK_BE3C_TGFb1: BioMAP Diversity Plus: BE3C Assay for Transforming growth factor beta 1 (TGFb1) Biomarker Activity (AID 2283036;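 also: TGF-b1 protein level measured by ELISA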). The following applies: primary human bronchial epithelial cells; actives raise or lower the signal. Summed up:
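Bronchial epithelial primary cells are treated with test chemical, then TGF-b1 is quantified by ELISA after 24 hours. Values derive from bidirectional fitting against DMSO, with cytotoxicity checked by SRB staining in parallel cultures.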

Read-out in assay [12]: urokinase plasminogen activator (uPA), PLAU (gene 5328)
The experiment in a line: BSK_BE3C_uPA: BioMAP Diversity Plus: BE3C Assay for urokinase plasminogen activator (uPA) Biomarker Activity (AID 2283038).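 Also: uPA protein level quantified by ELISA in cell cultures; uPA read one day after compound addition.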 The following applies: primary human bronchial epithelial cells; actives raise or lower the signal. An outline of the steps:
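Using confluent primary human lung bronchial epithelial cultures, we dosed chemicals, waited 24 h, then ran a uPA ELISA, fitting bidirectionally against DMSO.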

Read-out in assay [13]: Macrophage colony-stimulating factor (MCSF), CSF1 (gene 1435)
The assay is described as follows: BSK_CASM3C_MCSF: BioMAP Diversity Plus: CASM3C Assay for Macrophage colony-stimulating factor (MCSF) Biomarker Activity (AID 2283044).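 Also: M-CSF protein amount quantified by ELISA after 24 h exposure.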 The following applies: primary human coronary artery smooth muscle cells; actives raise or lower the signal.

Read-out in assay [14]: Low-density lipoprotein receptor (LDLR), LDLR (gene 3949)
The assay is described as follows: BSK_CASM3C_LDLR: BioMAP Diversity Plus: CASM3C Assay for Low-density lipoprotein receptor (LDLR) Biomarker Activity (AID 2283045).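 Also: LDLR protein level on the cell surface quantified by ELISA.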 The note with it: primary human coronary artery smooth muscle cells; actives raise or lower the signal.

Read-out in assay [15]: serum amyloid A (SAA), SAA1 (gene 6288)
The assay is described as follows: BSK_CASM3C_SAA: BioMAP Diversity Plus: CASM3C Assay for serum amyloid A (SAA) Biomarker Activity (AID 2283049).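 Also: SAA protein level quantified by ELISA.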 The note with it: primary human coronary artery smooth muscle cells; actives raise or lower the signal.

Assay [16] is described as follows: BSK_CASM3C_SRB: Viability Assessment in the BioMAP Diversity Plus: CASM3C Assay (AID 2283050).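 Also: cells exposed to compound for 24 h.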 The note with it: primary human coronary artery smooth muscle cells.
Read-out in assay [17]: Vascular cell adhesion molecule 1 (VCAM1), VCAM1 (gene 7412)
The experiment in a line: BSK_CASM3C_VCAM1: BioMAP Diversity Plus: CASM3C Assay for Vascular cell adhesion molecule 1 (VCAM1) Biomarker Activity (AID 2283055).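 Also: VCAM-1 protein level quantified by ELISA on the cells.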 The following applies: primary human coronary artery smooth muscle cells; actives raise or lower the signal.

Read-out in assay [18]: Macrophage colony-stimulating factor (MCSF), CSF1 (gene 1435)
The experiment in a line: BSK_hDFCGF_MCSF: BioMAP Diversity Plus: hDFCGF Assay for Macrophage colony-stimulating factor (MCSF) Biomarker Activity (AID 2283060). The note with it: primary human foreskin fibroblasts; actives raise or lower the signal. An outline of the steps: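 fibroblasts (human foreskin, primary), 24 h post-dose; M-CSF by ELISA; bidirectional fit, DMSO = baseline.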

Read-out in assay [19]: Interleukin-1 alpha (IL1a), IL1A (gene 3552)
The assay is described as follows: BSK_KF3CT_IL1a: BioMAP Diversity Plus: KF3CT Assay for Interleukin-1 alpha (IL1a) Biomarker Activity (AID 2283070). The note with it: primary human keratinocytes with fibroblasts; actives raise or lower the signal. Summed up: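 Primary skin co-culture (keratinocytes, foreskin fibroblasts), 24 h exposure; ELISA for IL-1a; bidirectional curve fit vs DMSO.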

Read-out in assay [20]: TIMP metallopeptidase inhibitor 2 (TIMP2), TIMP2 (gene 7077)
The experiment in a line: BSK_KF3CT_TIMP2: BioMAP Diversity Plus: KF3CT Assay for TIMP metallopeptidase inhibitor 2 (TIMP2) Biomarker Activity (AID 2283071). The note with it: primary human keratinocytes with fibroblasts; actives raise or lower the signal. An outline of the steps: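 Chemicals were dosed onto human skin primary co-cultures of keratinocytes and foreskin fibroblasts, and TIMP-2 was measured by ELISA after 24 hours. Activity in either direction was fitted relative to DMSO.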

`CC(C)COP(=O)(OCC(C)C)OCC(C)C`: the result in [1], in [2], in assay [3], in assay [4], in assay [5] and in assay [6] was inactive. For the same compound, the result in [7], in assay [8], in [9], in [10], in [11] and in [12] was inactive. Further, the outcome in assay [13], in assay [14], in assay [15], in assay [16], in [17] and in assay [18] was inactive. Also, the result in assay [19] and in assay [20] was inactive.
For the compound `C=CC(=O)OCC(CC)CCCC` (stereo not given), the result in assay [1], in assay [2], in [3], in assay [6], in [7] and in [8] was inactive. In addition, the outcome in assay [9], in [10], in [11], in assay [12], in [13] and in assay [14] was inactive. For the same compound, the result in assay [15] and in assay [20] was inactive. For the same compound, the AC50 was 20 µM (active) in assay [4]; 20 µM (active) in [5]; 31.7 µM (active) in assay [16]; 20 µM (active) in assay [17]; 20 µM (active) in assay [18]; 6.47 µM (active) in assay [19].
On to `O=c1c2ccccc2c(=O)c2c1cc(Cl)c1[nH]c3c([nH]c12)c(Cl)cc1c(=O)c2ccccc2c(=O)c13`, for which the AC50 was 24.8 µM (active) in assay [1] and 20 µM (active) in assay [18]. Besides, the outcome in [2], in assay [3], in assay [4], in assay [5], in assay [6] and in [7] was inactive. The result in assay [8], in assay [9], in [10], in assay [11], in assay [12] and in assay [13] was inactive. In addition, the result in assay [14], in [15], in assay [16], in [17], in assay [19] and in assay [20] was inactive.
In the case of `Cc1ccc(OP(=O)(Oc2ccc(C)cc2)Oc2ccc(C)cc2)cc1` (tested in a mixture with another compound), the result in assay [1], in assay [2], in assay [3], in [5], in assay [7] and in assay [8] was inactive. Also, the outcome in assay [9], in assay [10], in assay [11], in [12], in [13] and in assay [14] was inactive. For the same compound, the result in [15], in assay [16], in assay [17] and in assay [19] was inactive. In addition, the AC50 in assay [4] was 20 µM (active); in assay [6], 9.68 µM (active); in assay [18], 20 µM (active); in assay [20], 5.39 µM (active).
Turning to `N#CCCCCC#N`, the outcome in assay [1], in assay [2], in assay [3], in assay [4], in [5] and in [6] was inactive. Also, the result in assay [7], in assay [8], in [9], in [10], in assay [11] and in assay [12] was inactive. Also, the result in [13], in assay [14], in assay [15], in [16], in assay [17] and in assay [18] was inactive. Moreover, the result in [19] and in [20] was inactive.
Regarding `CNC(=O)Oc1cc(C)c(SC)c(C)c1`, the AC50 in [1] is 20 µM (active); in assay [6] it was 20 µM (active); in assay [13], 13.3 µM (active); in [14] it was 7.52 µM (active); in [16] it was 10.1 µM (active); in assay [17], 20 µM (active). Besides, the outcome in [2], in [3], in assay [4], in [5], in assay [7] and in assay [8] was inactive. Moreover, the result in assay [9], in assay [10], in assay [11], in assay [12], in assay [15] and in assay [18] was inactive. For the same compound, the outcome in assay [19] and in assay [20] was inactive.

The record behind these values is PubChem BioAssay (EPA / NIEHS).
